Records with an inconclusive call do not appear. Active and inactive are the calls of the source. The call rests on the fitted dose curve; in most records, active means well fitted inhibition curve with a large enough effect; inconclusive means small, poorly fitted or top-dose-only effect; inactive means no such curve, though single readings can be large or run the other way.
test: Confirmation assay for measurement of the activity of small molecule inhibitors on Zika virus induced Caspase-3 activity in human iPSC derived neural progenitor cells (hNPCs); conditions: hNPC ZIKV-induced caspase-3/7, Caspase-Glo luminescence, 6 h; series mostly up to 46.1 µM
Outline: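 ZIKV-induced caspase-3/7 signal is calculated relative to uninfected cells and infected cells. Cells receive compound 1 h before 6 h infection at 2 FFU/cell.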

Potency, active:
Clc1ccccc1-c1nc(-c2ccncc2)no1 4.35 µM
CC(=O)Nc1ccc([C@H](C)C(=O)Nc2ncc(C(C)C)s2)cc1 17.3 µM
CC(=O)Oc1ccccc1C(=O)Nc1ncc([N+](=O)[O-])s1 1 µM
Cc1csc(NC(=O)c2sc3nc4c(c(C(F)(F)F)c3c2N)CCC4)n1 15.5 µM
O=C(O)c1cccc(-c2noc(-c3ccccc3F)n2)c1 1.73 µM
O=C(Oc1ccccc1)c1cccc(C(=O)Oc2ccccc2)c1 3.98 µM
N#C/C(=C\c1ccc(O)c(O)c1)C(=O)Nc1ccccc1 15.5 µM
CC(C)(C)COc1ccc(-n2cc(C(=O)O)cn2)cc1C#N 22.4 µM
O=C(Nc1ccc(OC(F)(F)F)cc1)c1sccc1NCc1ccnc2ccccc12 6.15 µM
CCCS(=O)c1ccc2nc(NC(=O)OC)[nH]c2c1 (centres undefined) 8.69 µM
O=C1c2ccccc2-[n+]2ccc3c([nH]c4ccccc43)c21 9.75 µM
O=C(C=CC=Cc1ccc2c(c1)OCO2)N1CCCCC1 13.8 µM
COc1ccc(-c2cc(=O)c3c(O)cc(O)cc3o2)cc1O 9.75 µM
O=C(Nc1ccc(C(=O)O)c(O)c1)c1ccccc1 4.35 µM
Nc1ccc(N=Nc2ccccc2)c(N)n1 15.5 µM
CC(C(=O)O)c1ccc(C(=O)c2ccccc2)s1 (centres undefined) 6.9 µM
Cc1cccc(C#Cc2ccccc2)n1 3.46 µM
Oc1ccc(/C=C/c2cc(O)cc(O)c2)cc1 6.15 µM
O=C1C[C@@H](c2ccc(O)cc2)Oc2cc(O)cc(O)c21 17.3 µM
O=C(Nc1ncc([N+](=O)[O-])s1)c1cccs1 1.23 µM
CC(=Cc1ccccc1)C=C1SC(=S)N(CC(=O)O)C1=O 15.5 µM
CC(O)=C(C#N)C(=O)Nc1ccc(C(F)(F)F)cc1 0.774 µM
NC(=O)c1cccc2[nH]c(-c3ccc([C@H]4CCCN4)cc3F)nc12 13.8 µM
O=S(=O)(O)c1ccc2nc(-c3ccccc3)[nH]c2c1 1.23 µM

Potency, inactive:
Cc1nc(N)sc1-c1ccnc(Nc2ccc(N3CCOCC3)cc2)n1
N[C@H](CSC(c1ccccc1)(c1ccccc1)c1ccccc1)C(=O)O
CO[C@H]1C(=O)[C@]2(C)[C@@H](OC)C[C@H]3OC[C@@]3(OC(C)=O)[C@H]2[C@H](OC(=O)c2ccccc2)[C@]2(O)C[C@H](OC(=O)[C@H](O)[C@@H](NC(=O)OC(C)(C)C)c3ccccc3)C(C)=C1C2(C)C
CN(C)c1cc(NC(=O)CNC(C)(C)C)c(O)c2c1C[C@@H]1C[C@H]3[C@H](N(C)C)C(=O)C(C(N)=O)=C(O)[C@@]3(O)C(=O)C1=C2O
CC(=O)OC(C)OC(=O)C(C)c1ccc(-c2ccccc2)c(F)c1 (centres undefined)
CC(C)OC(=O)CCCC=CC[C@@H]1[C@H](C=C[C@@H](O)COc2cccc(C(F)(F)F)c2)[C@H](O)C[C@@H]1O
COc1cc(NC(C)CCCN)c2ncccc2c1 (centres undefined)
O=S(=O)(O)CCSSCCS(=O)(=O)O
COc1cccc2c1C(=O)c1c(O)c3c(c(O)c1C2=O)C[C@@](O)(C(=O)CO)C[C@@H]3O[C@H]1C[C@H](N)[C@H](O[C@@H]2CCCCO2)[C@H](C)O1
CCCC(=O)OC[C@@H](OC(=O)CCC)[C@@H](OC(=O)CCC)[C@H](Cn1c2nc(=O)[nH]c(=O)c-2nc2cc(C)c(C)cc21)OC(=O)CCC

Source: PubChem BioAssay AID1224855 (National Center for Advancing Translational Sciences (NCATS), 2016)
